Measurements reported in PubChem BioAssay (NCI).
About 79,000 compounds went through this panel and 15% of them were active in at least one assay; those are over-represented in the sample as a whole. Unmarked numbers belong to inactive results. Active and inactive are the calls of the source. Rule as the data show it: active = growth inhibition above about 70%; inactive = the rest.

How the values were obtained:
[1] = NCI Yeast Anticancer Drug Screen. Data for the rad50 strain (AID 155);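 also: 0% = growth of vehicle-only cultures of the same strain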; details: S. cerevisiae rad50 strain growth inhibition, stronger effect = higher value
Procedure, shortened: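 Readout: growth inhibition relative to vehicle-treated cultures. Compound exposure was carried out in a genetically defined yeast strain deficient in DNA damage repair.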

[2] = NCI Yeast Anticancer Drug Screen. Data for the mec2-1 strain (AID 157); details: S. cerevisiae mec2-1 strain, stronger effect = higher value
Procedure, shortened: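 Mutant yeast (mec2-1) grown with compound; growth inhibition relative to vehicle control reported.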

[3] = NCI Yeast Anticancer Drug Screen. Data for the sgs1 mgt1 strain (AID 161);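 also: 0% = growth of cultures given vehicle only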; details: S. cerevisiae sgs1 mgt1 strain, stronger effect = higher value
Procedure, shortened: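 Percent growth inhibition was derived by comparing compound-exposed mutant yeast with vehicle-exposed cultures. The strain carries alterations in DNA damage repair.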

[4] = NCI Yeast Anticancer Drug Screen. Data for the cln2 rad14 strain (AID 165);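 also: 0% = growth equal to vehicle treated cultures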; details: S. cerevisiae cln2 rad14 strain, stronger effect = higher value
Procedure, shortened: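 Readout is yeast growth inhibition versus vehicle-treated controls, using a strain with cln2 and rad14 alterations exposed to compound.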

[5] = NCI Yeast Anticancer Drug Screen. Data for the bub3 strain (AID 167); details: S. cerevisiae bub3 mutant strain, stronger effect = higher value
Procedure, shortened: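 Readout: yeast growth inhibition, expressed relative to vehicle-only wells. The test organism is a mutant strain from a panel with lesions in DNA repair or checkpoint genes.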

[6] = NCI Yeast Anticancer Drug Screen. Data for the mlh1 rad18 strain (AID 175); details: S. cerevisiae mlh1 rad18 strain growth inhibition, stronger effect = higher value
Procedure, shortened: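 Genetically defined yeast (DNA repair-deficient) exposed to compounds; growth inhibition determined relative to vehicle.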

[7] = at 5.0 µM (retest, dose inferred, filed as 0.5)
[8] = at 50.0 µM (retest, dose inferred, filed as 5.0)

Compound | growth inhibition [1, 7] | growth inhibition [1, 8] | growth inhibition ([1]; at 50.0 µM) | growth inhibition [2, 7] | growth inhibition [2, 8] | growth inhibition ([2]; at 50.0 µM) | growth inhibition [3, 7] | growth inhibition [3, 8] | growth inhibition ([3]; at 50.0 µM) | growth inhibition [4, 7] | growth inhibition [4, 8] | growth inhibition ([4]; at 50.0 µM) | growth inhibition [5, 7] | growth inhibition [5, 8] | growth inhibition ([5]; at 50.0 µM) | growth inhibition [6, 7] | growth inhibition [6, 8] | growth inhibition ([6]; at 50.0 µM)
O=C1c2ccccc2NC(=O)C2C1C(c1ccccc1)CC2(O)c1ccccc1 (stereo not given) | 7% | 87% (active) | 62.5% | 7% | 88% (active) | 73.8% (active) | 16% | 70% (active) | 72% (active) | -14% | 51% | 68% | -27% | 75% (active) | 69.5% | 21% | 86% (active) | 32.5%
COc1ccc(C2COc3cc(O)c(O)cc3C2)cc1 (stereo not given) | 95% (active) | 99% (active) | 99.6% (active) | 95% (active) | 99% (active) | 99.6% (active) | 93% (active) | 99% (active) | 99.8% (active) | 46% | 99% (active) | 99.6% (active) | 98% (active) | 99% (active) | 99.6% (active) | 99% (active) | 99% (active) | 98.2% (active)
O=C(O)C(O)C(O)C(O)C(O)c1nc2ccccc2s1 (stereo not given) | 13% | 98% (active) | 98.6% (active) | 13% | 99% (active) | 98.7% (active) | 12% | 96% (active) | 90.5% (active) | 1% | 95% (active) | 73.7% (active) | 8% | 99% (active) | 99% (active) | 9% | 97% (active) | 99% (active)
COc1ccc(C(=O)C(CN2CCCC2)CN2CCCC2)cc1 | -1% | 75% (active) | 47.6% | 4% | 88% (active) | 88.1% (active) | -5% | 82% (active) | 44% | 2% | 54% | 7.4% | -5% | 81% (active) | 59.5% | 3% | 79% (active) | 69.3%
NNc1c(Cl)c(F)c(Cl)c(F)c1Cl | 13% | 17% | 21.6% | 5% | 17% | 36.5% | 4% | 26% | 47.5% | 13% | 24% | 34.2% | 3% | 24% | 54.7% | 17% | 24% | 66.7%
CCOC(C)c1ccccc1 (stereo not given) | 39% | 90% (active) | -37% | 42% | 99% (active) | -5.85% | 16% | 62% | 30.8% | 10% | 59% | -16.9% | 19% | 99% (active) | -0.8% | 64% | 99% (active) | -0.2%
CCCCCC(CO)C(O)(C(F)(F)F)C(F)(F)F (stereo not given) | -23% | -5% | 44.8% | -26% | 7% | 33.9% | 1% | 9% | 65.4% | 3% | 15% | 47.4% | 0% | 11% | -30.4% | -26% | -1% | 49.1%
CC(C)CCCCCCCCCCCCC(=O)NCC(=O)NC1C(C)OC(Nc2ncnc3nc[nH]c23)C(O)C1O (stereo not given) | 22% | 22% | 29.1% | 54% | 32% | 9.55% | 43% | 45% | 34.5% | 5% | 10% | 2.2% | 58% | 23% | 77.1% (active) | 52% | 35% | 19.4%
CCCCCC=C(c1cc(Br)cc(C(=O)O)c1O)c1cc(Br)cc(C(=O)O)c1O | 2% | 91% (active) | 89.2% (active) | 0% | 95% (active) | 85.8% (active) | 0% | 95% (active) | 82.8% (active) | 2% | 94% (active) | 67.1% | 0% | 94% (active) | 69% | 4% | 94% (active) | 88.9% (active)
O=C1C=CC(=O)N1C1CCCCC1 | 93% (active) | 99% (active) | 99.6% (active) | 60% | 100% (active) | 99.7% (active) | 95% (active) | 99% (active) | 99.5% (active) | 30% | 99% (active) | 99.8% (active) | 90% (active) | 99% (active) | 99.7% (active) | 98% (active) | 99% (active) | 99.6% (active)
